Inconclusive results are not listed. Activity calls are given as the source filed them.
Potency means the concentration at half of the fitted maximal effect.

One experiment in a line: qHTS for identification of novel therapeutic agents for treatment of microphthalmiaassociated transcription factor (MiT) renal cell carcinoma (RCC) (AID 1963991). The note with it: TFE3-RCC UOK109 viability, CellTiter-Glo, 48 h; active = Z-AUC below -0.8 in all three lines. In a few lines: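 Three TFE3-fusion RCC lines (UOK109, UOK124, UOK145), 500 cells/well in complete medium, were treated with MIPE 4.0 compounds for 48 hours at 37 C. Viability was by CellTiter-Glo luminescence, normalized to DMSO (100%) and empty wells (0%); curves fitted over 11 concentrations.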
A general note: Quantitative high-throughput screening tests each substance at several concentrations.
Turning to `FC(F)(F)c1ccc(C=Cc2nc(COc3ccc(CCCCn4ccnn4)cc3)co2)cc1`, the Potency was 2.96 nM (active).
For `CO[C@H]1/C=C\O[C@@]2(C)Oc3c(C)c(O)c4c(O)c(c(C=NN5CCN(C6CCCC6)CC5)c(O)c4c3C2=O)NC(=O)C(C)=CC=C[C@H](C)[C@H](O)[C@@H](C)[C@@H](O)[C@@H](C)[C@H](OC(C)=O)[C@H]1C`, the Potency was 105 nM (active).
`C[C@@H]1O[C@@H](O[C@H]2CC[C@@]3(C)[C@H](CC[C@@H]4[C@H]3C[C@@H](O)[C@]3(C)[C@@H](C5=CC(=O)OC5)CC[C@]43O)C2)C[C@H](O)[C@@H]1O[C@H]1C[C@H](O)[C@H](O[C@H]2C[C@H](O)[C@@H](O)[C@@H](C)O2)[C@H](C)O1` (stereo in doubt): the Potency was 215 nM (active).
Turning to `CC[C@]1(O)C[C@H]2CN(CCC3=c4ccccc4=N[C]3[C@@](C(=O)OC)(c3cc4c(cc3OC)N(C)[C@H]3[C@@](O)(C(N)=O)[C@H](O)[C@]5(CC)C=CCN6CC[C@]43[C@@H]65)C2)C1`, the Potency is 332 nM (active).

Staying with this experiment, now noted: TFE3-RCC UOK109 viability, CellTiter-Glo, 48 h; measured here: UOK109 Z-AUC; stronger effect = lower value.
On to `COc1cccc(OC)c1-c1cc(C(=O)NC2(C(=O)O)C3CC4CC(C3)CC2C4)nn1-c1ccnc2cc(Cl)ccc12` (stereo not given), for which the z-score stood at 1.18.
`Cc1ccc(S(=O)(=O)OCC(=O)Nc2ccc(C(=O)O)c(O)c2)cc1` registered a z-score of -0.0907.
For `CNC1[C@H](O)C(O[C@@H]2C(O)C(O[C@H]3O[C@H]([C@@H](C)NC)CC[C@H]3N)[C@@H](N)C[C@H]2N)OC[C@]1(C)O` (stereo not given in full), the z-score was 0.654.
With `COc1cc(C=CC(=O)O)ccc1O`, the z-score was -0.0784.
For the compound `CO[C@H]1/C=C\O[C@@]2(C)Oc3c(C)c(O)c4c(O)c(c5c(nc6cc(C)ccn65)c4c3C2=O)NC(=O)C(C)=CC=C[C@H](C)[C@H](O)[C@@H](C)[C@@H](O)[C@@H](C)[C@H](OC(C)=O)[C@H]1C`, the z-score stood at 0.788.
Consider `N=C1SC(=Cc2ccc(-c3ccc4c(c3)C(=O)NC4=O)o2)C(=O)N1c1ccc(Br)cc1`, for which the z-score was found to be 0.374.
The same measure, in the same setting: to `C[C@]12C=CC(=O)C=C1CC[C@@H]1[C@@H]2[C@@H](O)C[C@@]2(C)[C@@H]1CC[C@]2(O)C(=O)CO` belongs 0.748; to `C[C@@H](O)[C@H]1C(=O)N2C(C(=O)OCOC(=O)C(C)(C)C)=C(SC3CN(C4=NCCS4)C3)[C@H](C)[C@H]12`, 1.65; to `CN(C)c1nc(Cc2ccc(NC(=O)c3ccc(C(F)(F)F)cc3)cc2)nc(N(C)C)c1CC(=O)O`, 0.568.
`FC(F)(F)c1ccc(C=Cc2nc(COc3ccc(CCCCn4ccnn4)cc3)co2)cc1`: the z-score was -2.19.
On the same count and under the same terms, to `CC[C@H](C)C(=O)O[C@H]1C[C@H](O)C=C2C=C[C@H](C)[C@H](CC[C@@H](O)C[C@@H](O)CC(=O)O)[C@H]21` belongs 0.594; to `CC1(C)OC2CC3C4CC(F)C5=CC(=O)C=CC5(C)C4C(O)CC3(C)[C@]2(C(=O)CO)O1` (stereo not given in full), 0.56.
In the case of `CO[C@H]1/C=C\O[C@@]2(C)Oc3c(C)c(O)c4c(O)c(c(C=NN5CCN(C6CCCC6)CC5)c(O)c4c3C2=O)NC(=O)C(C)=CC=C[C@H](C)[C@H](O)[C@@H](C)[C@@H](O)[C@@H](C)[C@H](OC(C)=O)[C@H]1C`, the z-score was -1.72.
Turning to `COc1cc2c(cc1OC)[C@@H]1Cc3ccc(OC)c(OC)c3CN1CC2`, the z-score was found to be 0.652.
Take `COc1ccc2c(c1)CC[C@H]1[C@@H]2CC[C@]2(C)[C@@H](NCCCCCCN3C(=O)C=CC3=O)CC[C@H]12`: the z-score was 1.13.
Take `CCCCC[C@H](O)C=C[C@H]1[C@H](O)CC(=O)[C@H]1CCCCCCC(=O)O`: the z-score amounted to 1.1.
Same read-out and setting: the result for `CN(CC=CC#CC(C)(C)C)Cc1cccc2ccccc12` reads 0.358; that for `C[C@@H]1O[C@@H](O[C@H]2CC[C@@]3(C)[C@H](CC[C@@H]4[C@H]3C[C@@H](O)[C@]3(C)[C@@H](C5=CC(=O)OC5)CC[C@]43O)C2)C[C@H](O)[C@@H]1O[C@H]1C[C@H](O)[C@H](O[C@H]2C[C@H](O)[C@@H](O)[C@@H](C)O2)[C@H](C)O1` (stereo in doubt), -2.46; that for `CCC=CC[C@H]1C(=O)CC[C@@H]1CC(=O)OC`, -0.107.
`C#CCN(C)CC1=Cc2ccccc2Oc2ccccc21` displayed a z-score of -0.41.
The same measure, in the same setting: the result for `CN[C@@H]1[C@@H](O)[C@@H](O[C@@H]2[C@@H](O)[C@H](O[C@H]3O[C@H](CN)[C@@H](O)[C@H](O)[C@@H]3O)[C@@H](N)C[C@@H]2NC(=O)[C@@H](O)CN)OC[C@]1(C)O` reads 2.18; that for `Cc1ccccc1C(C(=O)NC1CCCCC1)N(C(=O)CNc1ccc(C#N)cc1)c1cccc(F)c1` (stereo not given), 0.515.
Still for that read-out and setting: the result for `CC1(C)[C@H]2CC[C@]3(C)[C@@H](C(=O)C=C4[C@@H]5C[C@@](C)(C(=O)O)CC[C@]5(C)CC[C@]43C)[C@@]2(C)CC[C@@H]1O` reads 0.727; that for `C[C@@H]1CCO[C@H]2Cn3cc(C(=O)NCc4ccc(F)cc4F)c(=O)c(O)c3C(=O)N12`, 0.807.
`C[C@]12CCC3=C4CCC(=O)C=C4CC[C@@H]3[C@H]1CC[C@@]2(O)CC#N` registered a z-score of 0.693.
With `CC(=O)OCC(=O)[C@@]1(O)CC[C@H]2[C@@H]3CCC4=CC(=O)C=C[C@]4(C)[C@@H]3[C@@H](O)C[C@@]21C`, the z-score is 0.953.
For `CCNC(=O)CCCC=CC[C@@H]1[C@H](C=CC(O)CCc2ccccc2)[C@@H](O)C[C@@H]1O` (stereo not given in full), the z-score came to 1.02.
For the compound `CC(C)=CCCC(C)=CCCC(C)=CCCC(C)=CCCC(C)=CCCC(C)=CCCC(C)=CCCC(C)=CCCC(C)=CCO`, the z-score worked out at 0.865.
For `CN[C@H]1[C@@H](O[C@@H]2[C@H](O[C@@H]3[C@@H](O)[C@@H](O)[C@@H](N=C(N)N)[C@@H](O)[C@@H]3N=C(N)N)O[C@H](C)[C@@]2(O)C=O)O[C@@H](CO)[C@@H](O)[C@H]1O`, the z-score was determined as 2.74.
Still for that read-out and setting: the result for `COc1ccc(C=CC(=O)Nc2ccccc2C(=O)O)cc1OC` reads 0.299.
Same read-out and setting: to `CC[C@]1(O)C[C@H]2CN(CCC3=c4ccccc4=N[C]3[C@@](C(=O)OC)(c3cc4c(cc3OC)N(C)[C@H]3[C@@](O)(C(N)=O)[C@H](O)[C@]5(CC)C=CCN6CC[C@]43[C@@H]65)C2)C1` belongs -0.8.

These data come from PubChem BioAssay (NCATS).
